Data as given in PubChem BioAssay AID651994 (Sanford-Burnham Center for Chemical Genomics, 2013).
Among all 2,500 compounds or so, about 790 (32%) were called active. Only a sample is shown. Values without a mark were called inactive.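 The calls were made as follows: active = mean cytotoxicity at 5 µM above about 25% (limit read from the data); inactive = the rest.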

Assay: cytotoxicity in Sufu-KO-LIGHT cells, confirmation, cytotoxicity control for Gli-SUFU antagonist project, cell-based, ATP luminescence, single concentration (AID 651994);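 also: cells exposed to compound overnight for roughly 16 to 18 hours; plate controls were DMSO wells with cells for no effect and medium without cells for full effect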
Conditions: at 5 µM, stronger effect = higher value

Structure (SMILES) | cytotoxicity
Cc1ccc(S(=O)(=O)N2C[C@@H]3CCCC[C@@H]3[C@@H](C)[C@H]2c2cn(Cc3ccccc3)c3ccc(F)cc23)cc1 | 7.61%
Cc1c(Cl)c([N+](=O)[O-])nn1Cc1ccc(C(=O)N/N=C\c2cc(Cl)ccc2O)o1 | 29% (active)
CCOC(=O)c1cnc(Nc2nc3ccccc3o2)nc1CSC(=S)N1CCCCC1 | 20.4%
CCc1c(C)[nH]c(=S)c(C#N)c1C | 9%
Cc1ccsc1C(=O)OCC(=O)c1cc(C)n(CC2CCCO2)c1C (stereo unspecified) | 26.6% (active)
CCNC(=S)N(CCN(CC)CC)Cc1cc2cc3c(cc2[nH]c1=O)OCO3 | 6.68%
CCN(CC)CCNC(=O)c1ccc(NC(=O)c2cc(-c3ccncc3)nc3ccccc23)cc1 | 16.3%
COc1ccccc1CNC(=O)C1CCN(c2nc3ccccc3o2)CC1 | 17.9%
CCCOc1ccccc1C1CC(=O)Nc2cc3c(cc21)OCO3 (stereo unspecified) | 48.1% (active)
Cc1cc(NC(=O)c2cccc(N3C(=O)CCC3=O)c2)no1 | 8.93%
Cc1ccccc1C(=O)NC(=S)Nc1ccc(N2CCN(C(=O)c3ccccc3)CC2)cc1 | 32.2% (active)
Cc1ccc(NC(=S)Nc2ccc(F)cc2)cc1 | 25.1% (active)
CSc1ncccc1C(=O)Nc1nc2ccc(F)cc2s1 | 28.1% (active)
O=C1/C(=C\c2cccnc2)CN(Cc2ccccc2)C/C1=C\c1cccnc1 | 10.1%
CC(C)Oc1ccc(/C=N/NC(=O)c2nnn(-c3nonc3N)c2CN(C)C2CCCCC2)cc1 | 9.64%
COC(=O)c1ccccc1NC(=O)C1(S(=O)(=O)c2ccc(Cl)cc2)CC1 | -1.28%
CN(NC(=O)c1ccccc1F)c1nc(C(F)(F)F)nc2ccccc12 | 56.2% (active)
C=CCOC(=O)C1=C[C@@H](c2ccc3c(c2)OCO3)C[C@@H](OCCCCO)O1 | 2.89%
COc1ccc(NC(=O)[C@H](NC(=O)[C@@H]2Cc3ccccc3CN2)c2ccccc2)cc1 | 6.92%
CC(C)OCC(O)CN1CCN(C(c2ccccc2)c2ccccc2)CC1 (stereo unspecified) | 16.3%
O=C(Nc1ccnn1C1CCN(C/C=C/c2ccc(F)cc2)CC1)C1CCCC1 | 2.29%
Cc1ccc(O)c(NC(=O)COc2cc(C)ccc2C)c1 | -3.46%
O=c1c2ccccc2nc2n1C(CSCc1cccc(C(F)(F)F)c1)CS2 (stereo unspecified) | 34.2% (active)

Structure (SMILES) | cytotoxicity
COc1cc(C(=O)OC2CCOC2=O)c([N+](=O)[O-])cc1OC (stereo unspecified) | 3.16%
COc1ccccc1N1CCN(Cc2cc(OC)c3c(c2)OCO3)CC1 | 22.5%
Cc1cc([N+](=O)[O-])c(-c2ccc(/C=N/n3cnnc3)o2)cc1Cl | 3.83%
NS(=O)(=O)c1ccc(CCNC(=O)CCCn2c(SCC(=O)N3CCCC3)nc3ccsc3c2=O)cc1 | -12.7%
NC(N)=Nc1nc(-c2ccccc2)c2cc(Cl)ccc2n1 | 27.1% (active)
CCCCNc1nc2c(c(=O)n(C)c(=O)n2C)n1Cc1cccc(OC)c1 | 44.5% (active)
O=C(O)c1ccc(N/N=C/c2ccc3ncccc3c2)cc1 | 22.3%
CCc1ccc(C2C(C#N)=C(N)N(N3CCOCC3)C3=C2C(=O)CC(C)(C)C3)s1 (stereo unspecified) | 25.2% (active)
CC(=O)c1c(C)[nH]c(C(=O)OCC(=O)Nc2sc3c(c2C#N)CCCC3)c1C | 17.2%
Cc1ccc(S(=O)(=O)NC(C)C(=O)Nc2ccccc2C(=O)N2CCCC2)cc1 (stereo unspecified) | 12.8%
CC(C)Oc1ccc(CN2CCC(n3nccc3NC(=O)c3cccnc3)CC2)cc1 | 4.98%
Cc1nn(C)c(Cl)c1CN1CCC(n2nccc2NC(=O)C2CCCC2)CC1 | 16.4%
COc1ccc(OC)c(Cc2cnc3nc(N)nc(N)c3c2C)c1 | 15.7%
O=C(CN1C(=O)c2ccccc2S1(=O)=O)N1CCc2ccccc21 | 36.9% (active)
CC(C)c1ccc(OCC(O)CN2CCN(c3ccccn3)CC2)cc1 (stereo unspecified) | 9.73%
Cn1c(=O)c2c(nc(NCCc3ccccc3)n2Cc2ccccc2)n(C)c1=O | 34.7% (active)
COc1ccc(OC)c(/C=N/NC(=O)c2ccc[n+](CC(=O)c3ccccc3)c2)c1 | 26.3% (active)
CCOc1ccc(-n2c(O)c(/C=N/c3ccnn3Cc3ccncc3)c3ccccc3c2=O)cc1 | 23.8%
Cc1ccc(-c2nc3c(cnn3-c3ccccc3)c(=O)o2)cc1 | 8.43%
O=C(Nc1nc2ccc([N+](=O)[O-])cc2s1)c1ccc(S(=O)(=O)N2CCCc3ccccc32)cc1 | 23.2%
O=C(Nc1cc2c3c(c1)C1CCCC1CN3CC1CCCC21)c1ccc([N+](=O)[O-])cc1 (stereo unspecified) | 29.3% (active)
COc1ccc2c(C)cc3nnnn3c2c1 | 27% (active)
CN(C)CCN(C(=O)C1CCCCC1)c1nc2cc3c(cc2s1)OCO3 | 20.3%

Structure (SMILES) | cytotoxicity
C=CCNC(=S)/N=c1/ccccn1Cc1ccccc1 | 22.1%
CCOc1ccc(-n2c(O)c(/C=N/Nc3nc(C)cc(C)n3)c3ccccc3c2=O)cc1 | 17.6%
CC1CC2=C(CC1/C=N/NC(N)=S)C(C)(C)CCC2 (stereo unspecified) | 11.9%
CCOC(=O)c1cnc(-n2nc(C)cc2C)nc1NNc1cc(C)nc(-c2ccccc2)n1 | 24%
CCOc1cccc(/C=N/NC(=S)NCCN2CCOCC2)c1O | 20.7%
CCc1c(C)nc2cc(C)[nH]n2c1=O | 10.3%
Cc1ccc(-c2nc(CSCC(=O)NC3CCN(Cc4ccccc4)CC3)c(C)o2)cc1 | 12%
CC1(C)CC(=O)c2c(n(S(=O)(=O)c3ccccc3)c3ccc(NS(=O)(=O)c4ccccc4)cc23)C1 | 23.1%
Cc1cccc2nc(CSc3nc4[nH]ncc4c(=O)n3-c3cccc(Cl)c3)cc(=O)n12 | 20.1%
CC(=O)OCCC(C)C | -7.84%
CCN(CC(=O)Nc1cc(Cl)ccc1C)C(=O)CSCc1ccc(C)cc1 | 6.16%
CNc1ccc(SC#N)cc1 | 3.32%
CN(c1ccc2nc3ccccc3c(=O)n2n1)C1CCCCC1 | 84.2% (active)
Nc1ccc(C(=O)N2CCN(S(=O)(=O)c3ccc(Cl)cc3)CC2)cc1[N+](=O)[O-] | 14.4%
CN1C(CC(=O)Nc2ccc(Br)cc2)c2ccccc2CC1(C)C (stereo unspecified) | 15.7%
CCN(CCO)C(=S)Nc1cc(C(=O)OC)ccc1C(=O)OC | 18.2%
CCCc1nc(N)nc2c1C(=O)CC(C)(C)C2 | 5.9%
COCCn1c(CN2CCC(Cc3ccccc3)CC2)nc2c1c(=O)n(C)c(=O)n2C | 19.8%
O=C(NCCOCc1ccc(Cl)cc1)c1ncn[nH]1 | 18.8%
CC(=O)/C(=N\Nc1ccc(Cl)cc1Cl)Sc1cccc2cccnc12 | 25.7% (active)
CNc1nnc(-c2ccco2)s1 | -0.36%
O=C(O)CCCn1cc(NC(=O)COc2cccc(Cl)c2)cn1 | 11.7%
Cc1ccc(NC(=O)CN(C)CC(=O)Nc2cccc(F)c2)cc1[N+](=O)[O-] | 29% (active)

Structure (SMILES) | cytotoxicity
C=CCOc1nc2c(c(=O)n(C)c(=O)n2C)n1Cc1ccc(Cl)cc1Cl | 26.7% (active)
COC(=O)Cc1[nH]n(-c2nc3ccccc3s2)c(=O)c1C(C)=Nc1ccc(OC)cc1 | 15.6%
COC(=O)c1ccc(CSc2nnc(N)s2)o1 | 21.4%
COc1ccc(Cn2c(-c3ccc(Cl)cc3)c[n+]3ccccc23)cc1 | 15.3%
CCN1/C(=C/C(=S)Nc2ccccc2)Sc2ccccc21 | -1.08%
Cc1cccc(NS(=O)(=O)c2ccc(-c3cnc(C4CC4)o3)cc2)c1 | 54.4% (active)
COc1ccccc1C1C2=C(COC2=O)Nc2cc3c(cc21)OCO3 (stereo unspecified) | 50.9% (active)
COc1ccc(/C=N/N=C2/C(=O)Nc3ccccc32)cc1O | -0.38%
Cc1ccc(Nc2nc(N3CCOCC3)nc(N3CCOCC3)n2)cc1Cl | 40.8% (active)
N#Cc1ccc(C(=O)Nc2nc(-c3cccs3)c(C(=O)C(F)(F)F)s2)cc1 | 32.7% (active)
CC(C)C(=O)Nc1nnc(SCC(=O)N2C(C)CCCC2C)s1 (stereo unspecified) | 1.96%
N#CC(C#N)=CN=c1ccn(Cc2ccc(Cl)cc2Cl)cc1 | 29.5% (active)
CC(=O)N1CCCc2cc(S(=O)(=O)N3CCCC(C(=O)N4CCN(c5cccc(Cl)c5)CC4)C3)ccc21 (stereo unspecified) | 24.2%
CCCC1=Nc2cc(C(=O)NCc3ccco3)ccc2Sc2ccccc21 | 53.8% (active)
Cc1cc(C)c(SCCc2ccncc2)c(C)c1 | 29.5% (active)
Brc1c(CSc2nncc3ccccc23)nc2ccccn12 | -3.37%
O=C(NC1CCN(C(=S)Nc2ccc(Cl)cc2)CC1)C1CCCCC1 | 2.7%
O=C(C[C@H]1C/C=C\C[C@@H](NC(=O)OCC2c3ccccc3-c3ccccc32)C(=O)O[C@@H](c2ccccc2)CNC1=O)N[C@H](CO)Cc1ccccc1 | 18.6%
COc1cc(C(=O)OC(C)C(=O)NCC2CCCCC2)cc(NC(=O)c2ccco2)c1OC (stereo unspecified) | -2.91%
COc1ccc(NS(=O)(=O)c2ccc(NC(C)=O)cc2)cc1OC | 14%
CC(C)(C)c1ccc(Oc2ccc(N)cc2)cc1 | 18.4%
CN(C)CCSc1nc(N)c2c3c(sc2n1)COC(C)(C)C3 | 9.54%
C=CCC1(CC=C)CCCN1C(=O)c1cc(COc2ccc(-n3cncn3)cc2)on1 | 36.4% (active)

Structure (SMILES) | cytotoxicity
COc1ccc2nc(SCC(=O)Nc3c(C)cc(C)cc3C)[nH]c2c1 | 11.7%
Cc1nonc1C1CCCN1C(=O)c1cc(COc2cccc(C(F)(F)F)c2)on1 (stereo unspecified) | 29.3% (active)
Cc1onc(-c2ccccc2)c1C(=O)Nc1ccccc1C#N | 7.65%
COc1cccc(-n2cc(C(=O)O)c3ccccc3c2=O)c1 | 25.1% (active)
C/C(=N\NC(=O)Cc1ccc(Cl)cc1)c1ccccn1 | 38.9% (active)
CCC1CCCCN1CCCNC(=O)Cn1nc(-c2ccccc2)ccc1=O (stereo unspecified) | 20.3%
CN(C)c1cc[n+](Cc2ccccc2)cc1 | 33.3% (active)
CC(=O)Nc1ccc(NC(=O)c2ccc3c(c2)C(=O)N(c2ccccc2C)C3=O)cc1 | 24.5%
O=C(c1cc(Cl)cc(Cl)c1)N1CCC(=O)N(C(COCc2ccccc2)Cc2ccccc2)CC1 (stereo unspecified) | 21.8%
CCOC(=O)c1ccc(NC(=O)Cn2cnc3cc(C)c(C)cc32)cc1 | 24.9%
COc1ccc(C(=O)NC2CCCc3c2cnn3-c2cccc(C)c2C)c(OC)n1 (stereo unspecified) | 26.7% (active)
CCN(CC)S(=O)(=O)c1ccc(Cl)c(C(=O)NC(C)C(c2cccs2)N2CCCC2)c1 (stereo unspecified) | 13.4%
CCn1c(SCc2ccccc2)nc2cc(OC)c(OC)cc2c1=O | 23.5%
C/C(=N\Nc1ccc(Cl)nn1)c1ccccc1O | 23.9%
CC1(C)CC2CC(C)(CN2c2ncnc3ccc(Br)cc23)C1 (stereo unspecified) | 38.5% (active)
O=[N+]([O-])c1ccc(N2CCN(CC(O)COc3ccccc3)CC2)cc1 (stereo unspecified) | 30.6% (active)
O=C1C=C(c2ccnc3cc(Cl)ccc23)C[C@@H](c2ccc3c(c2)OCO3)C1 | 30.6% (active)
Cc1cc2[nH]ncc2cc1NC(=S)NC(=O)c1ccccc1 | 2.37%
C=CCn1c(SCC(=O)CC(=O)OCC)nc2cc(C(=O)N3CCC(C(N)=O)CC3)ccc2c1=O | 3.69%
